The other results are listed elsewhere or left out. Calls of active or inactive are those of the source. Rule as the data show it, unless noted: active = inhibition above about 30%; inactive = the rest.
Legend:
[1] = biological target: Nuclear receptor coactivator 3 (Homo sapiens) (UniProt Q9Y6Q9); assay: NCOA3 GAL4-fusion reporter inhibition – cell-based, luminescence, quadruplicate, confirmation (AID 588792;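 active = mean inhibition over 43.08%, the solvent-only control mean plus 3 SD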;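 also: 0% = DMSO treated cells and 100% = gossypol at 36 µM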); conditions: HEK293 GAL4-SRC3 luciferase reporter, at 3.6 µM, active compounds read high
Chain of Nuclear receptor coactivator 3 (Homo sapiens) (Q9Y6Q9 whole entry, looked up, the tested form may be a part): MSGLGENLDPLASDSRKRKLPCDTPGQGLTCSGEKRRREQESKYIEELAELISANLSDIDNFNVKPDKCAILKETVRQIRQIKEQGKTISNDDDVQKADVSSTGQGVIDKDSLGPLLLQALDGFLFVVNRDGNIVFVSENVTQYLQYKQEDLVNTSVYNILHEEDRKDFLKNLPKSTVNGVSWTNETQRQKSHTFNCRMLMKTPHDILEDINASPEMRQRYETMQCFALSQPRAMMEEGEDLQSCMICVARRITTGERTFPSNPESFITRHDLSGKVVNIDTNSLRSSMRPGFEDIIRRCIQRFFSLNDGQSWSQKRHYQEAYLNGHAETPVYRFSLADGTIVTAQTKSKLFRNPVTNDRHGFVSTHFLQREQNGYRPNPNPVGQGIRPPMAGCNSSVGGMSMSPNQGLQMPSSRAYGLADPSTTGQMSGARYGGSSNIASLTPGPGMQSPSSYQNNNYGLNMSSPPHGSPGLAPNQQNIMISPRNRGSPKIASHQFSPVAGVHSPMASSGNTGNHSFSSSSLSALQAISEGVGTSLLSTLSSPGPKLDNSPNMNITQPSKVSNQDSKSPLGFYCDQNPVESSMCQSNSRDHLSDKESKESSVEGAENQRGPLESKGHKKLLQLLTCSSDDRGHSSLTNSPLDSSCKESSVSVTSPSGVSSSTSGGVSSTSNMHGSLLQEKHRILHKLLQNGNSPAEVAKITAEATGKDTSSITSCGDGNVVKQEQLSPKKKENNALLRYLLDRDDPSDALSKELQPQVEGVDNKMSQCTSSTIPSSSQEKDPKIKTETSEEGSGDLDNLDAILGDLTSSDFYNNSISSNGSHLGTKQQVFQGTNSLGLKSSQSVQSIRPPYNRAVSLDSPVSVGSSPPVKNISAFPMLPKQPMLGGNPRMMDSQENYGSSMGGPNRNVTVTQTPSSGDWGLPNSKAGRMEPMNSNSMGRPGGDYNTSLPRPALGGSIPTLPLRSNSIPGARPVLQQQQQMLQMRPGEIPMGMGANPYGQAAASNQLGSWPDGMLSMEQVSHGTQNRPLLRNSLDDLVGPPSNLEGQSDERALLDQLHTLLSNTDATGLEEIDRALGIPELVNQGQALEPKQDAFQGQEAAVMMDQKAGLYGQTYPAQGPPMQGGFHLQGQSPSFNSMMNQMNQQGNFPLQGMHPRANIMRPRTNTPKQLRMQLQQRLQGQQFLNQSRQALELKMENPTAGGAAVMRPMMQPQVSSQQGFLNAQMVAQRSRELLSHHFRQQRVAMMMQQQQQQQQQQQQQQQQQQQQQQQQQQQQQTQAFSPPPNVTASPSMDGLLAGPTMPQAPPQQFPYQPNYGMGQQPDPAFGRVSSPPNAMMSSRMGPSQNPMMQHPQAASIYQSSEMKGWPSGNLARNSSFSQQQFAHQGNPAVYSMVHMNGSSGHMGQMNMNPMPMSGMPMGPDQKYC

[2] = tested on: transactivating tegument protein VP16 (Human herpesvirus 1), Gal4-VP16 luciferase reporter; assay: repression of VP16-driven luciferase reporter – cell-based, luminescence, high throughput, counter-screen for SRC3 inhibitor project (AID 588794); conditions: mammalian cells, at 3.6 µM, active compounds read high
[3] = biological target: Nuclear receptor coactivator 1 (Homo sapiens) (UniProt Q15788); assay: NCOA1 GAL4-fusion reporter inhibition – cell-based, luminescence, quadruplicate, confirmation (AID 588820;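 active = mean inhibition above 46.68%, the untreated control wells mean plus 3 SD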;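 also: 0% = DMSO wells and 100% = gossypol 36 µM treated wells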); conditions: HEK293 GAL4-SRC1 luciferase reporter, at 3.6 µM, active compounds read high
Chain of Nuclear receptor coactivator 1 (Homo sapiens) (Q15788 whole entry, looked up, the tested form may be a part): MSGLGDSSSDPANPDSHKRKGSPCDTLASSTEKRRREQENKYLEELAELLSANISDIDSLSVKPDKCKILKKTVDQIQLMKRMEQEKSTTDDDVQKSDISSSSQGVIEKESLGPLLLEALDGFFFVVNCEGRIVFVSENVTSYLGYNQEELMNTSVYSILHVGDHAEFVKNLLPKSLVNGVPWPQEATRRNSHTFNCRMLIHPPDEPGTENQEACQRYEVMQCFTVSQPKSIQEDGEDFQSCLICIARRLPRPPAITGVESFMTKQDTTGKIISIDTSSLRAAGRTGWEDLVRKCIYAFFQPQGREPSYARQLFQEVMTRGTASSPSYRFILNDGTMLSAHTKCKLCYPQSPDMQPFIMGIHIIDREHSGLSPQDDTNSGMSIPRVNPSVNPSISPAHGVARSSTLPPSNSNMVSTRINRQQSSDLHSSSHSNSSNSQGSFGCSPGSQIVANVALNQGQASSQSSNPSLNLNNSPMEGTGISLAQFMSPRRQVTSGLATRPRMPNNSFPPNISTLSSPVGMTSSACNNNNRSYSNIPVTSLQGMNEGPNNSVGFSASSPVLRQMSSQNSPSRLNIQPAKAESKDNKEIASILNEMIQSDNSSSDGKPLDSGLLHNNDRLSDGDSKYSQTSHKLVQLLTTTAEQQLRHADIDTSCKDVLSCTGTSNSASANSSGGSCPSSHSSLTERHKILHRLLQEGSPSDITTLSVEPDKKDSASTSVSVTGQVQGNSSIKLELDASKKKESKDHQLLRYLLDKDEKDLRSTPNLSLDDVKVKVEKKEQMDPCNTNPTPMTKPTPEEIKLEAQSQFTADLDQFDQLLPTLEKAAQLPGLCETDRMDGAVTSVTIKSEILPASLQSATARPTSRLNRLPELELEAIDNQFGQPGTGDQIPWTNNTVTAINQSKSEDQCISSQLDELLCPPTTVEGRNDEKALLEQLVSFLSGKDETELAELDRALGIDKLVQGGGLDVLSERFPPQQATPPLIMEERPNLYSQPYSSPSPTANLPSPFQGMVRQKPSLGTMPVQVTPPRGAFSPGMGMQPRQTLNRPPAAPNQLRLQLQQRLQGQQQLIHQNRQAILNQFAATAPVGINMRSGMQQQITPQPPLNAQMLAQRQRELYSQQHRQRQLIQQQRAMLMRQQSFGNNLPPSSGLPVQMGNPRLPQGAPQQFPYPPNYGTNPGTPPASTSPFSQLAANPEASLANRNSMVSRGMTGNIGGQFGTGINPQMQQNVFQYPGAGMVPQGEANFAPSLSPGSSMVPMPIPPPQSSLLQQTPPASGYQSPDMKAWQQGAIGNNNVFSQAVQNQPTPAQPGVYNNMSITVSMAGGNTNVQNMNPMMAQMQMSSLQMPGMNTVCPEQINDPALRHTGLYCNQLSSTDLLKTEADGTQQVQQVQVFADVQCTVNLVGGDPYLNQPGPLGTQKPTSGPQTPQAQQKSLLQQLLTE

[4] = repression of VP16-driven luciferase reporter – cell-based, luminescence, high throughput, counter-screen for SRC1 inhibitor project (AID 588824; in the data active = inhibition above about 25%); conditions: cell-based VP16 transactivation luciferase luminescence; at 3.6 µM; active compounds read high
[5] = tested on: transactivating tegument protein VP16 (Human herpesvirus 1); assay: compounds suppressing VP16-driven luciferase signal – cell-based, luminescence, single concentration, counter-screen for SRC2 inhibitor project (AID 652007; in the data active = inhibition above about 36%); conditions: cell-based VP16 transactivation luciferase reporter, at 8.9 µM, active compounds read high
[6] = biological target: Nuclear receptor coactivator 2 (Homo sapiens) (UniProt Q15596); assay: inhibition of GAL4-SRC2 driven luciferase expression – cell-based, luminescence, HEK293, triplicate, confirmation (AID 652008;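 active = mean inhibition above 46.5%, the solvent-only control mean plus 3 SD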;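 also: 0% = DMSO-treated cells and 100% = Gossypol at 36 µM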); conditions: HEK293 GAL4-SRC2 luciferase reporter, at 8.9 µM, active compounds read high
Chain of Nuclear receptor coactivator 2 (Homo sapiens) (Q15596 whole entry, looked up, the tested form may be a part): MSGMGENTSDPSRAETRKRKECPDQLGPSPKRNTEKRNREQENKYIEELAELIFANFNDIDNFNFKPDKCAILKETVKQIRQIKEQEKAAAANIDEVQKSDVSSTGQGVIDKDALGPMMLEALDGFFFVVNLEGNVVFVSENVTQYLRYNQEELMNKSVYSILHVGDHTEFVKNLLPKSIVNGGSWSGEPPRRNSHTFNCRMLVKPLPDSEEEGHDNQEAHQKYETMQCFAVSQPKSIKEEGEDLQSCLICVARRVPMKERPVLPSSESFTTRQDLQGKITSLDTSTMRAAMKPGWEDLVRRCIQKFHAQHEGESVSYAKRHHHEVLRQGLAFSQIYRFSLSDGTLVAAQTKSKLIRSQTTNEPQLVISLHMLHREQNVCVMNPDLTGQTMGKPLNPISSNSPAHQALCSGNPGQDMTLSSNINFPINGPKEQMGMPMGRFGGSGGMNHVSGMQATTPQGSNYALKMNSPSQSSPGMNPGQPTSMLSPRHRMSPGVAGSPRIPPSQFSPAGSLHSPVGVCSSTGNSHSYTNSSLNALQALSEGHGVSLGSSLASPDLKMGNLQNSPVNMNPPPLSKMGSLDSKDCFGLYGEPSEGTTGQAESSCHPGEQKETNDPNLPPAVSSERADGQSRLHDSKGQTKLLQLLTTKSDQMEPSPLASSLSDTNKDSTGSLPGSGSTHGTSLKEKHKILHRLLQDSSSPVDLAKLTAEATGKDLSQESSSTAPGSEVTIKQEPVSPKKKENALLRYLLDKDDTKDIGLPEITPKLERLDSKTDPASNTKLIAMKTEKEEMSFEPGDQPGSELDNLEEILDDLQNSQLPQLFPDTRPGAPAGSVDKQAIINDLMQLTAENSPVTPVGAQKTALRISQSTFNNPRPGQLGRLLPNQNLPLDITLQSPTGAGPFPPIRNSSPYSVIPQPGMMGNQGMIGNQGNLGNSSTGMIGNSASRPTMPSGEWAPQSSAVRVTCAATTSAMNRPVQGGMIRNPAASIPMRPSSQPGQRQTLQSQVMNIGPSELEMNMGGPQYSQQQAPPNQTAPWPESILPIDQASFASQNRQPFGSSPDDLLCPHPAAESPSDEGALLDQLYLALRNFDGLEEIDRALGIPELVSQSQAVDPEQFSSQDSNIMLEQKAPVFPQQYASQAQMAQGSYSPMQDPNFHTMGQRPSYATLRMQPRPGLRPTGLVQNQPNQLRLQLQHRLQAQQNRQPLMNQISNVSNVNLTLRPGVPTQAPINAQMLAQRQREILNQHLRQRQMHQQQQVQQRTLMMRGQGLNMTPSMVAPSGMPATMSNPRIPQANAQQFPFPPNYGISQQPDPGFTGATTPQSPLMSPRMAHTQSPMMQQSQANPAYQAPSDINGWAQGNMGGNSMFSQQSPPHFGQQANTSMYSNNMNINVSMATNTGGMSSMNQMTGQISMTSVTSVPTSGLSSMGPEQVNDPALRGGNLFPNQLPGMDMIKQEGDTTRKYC

[7] = VP16-driven transactivation reporter suppression – cell-based, luminescence, HEK293, counter-screen for COUP-TFII antagonist project (AID 687007; in the data active = inhibition above about 13%); conditions: HEK293 Gal4-VP16 luciferase reporter, at 8.5 µM, active compounds read high
[8] = biological target: COUP transcription factor 2 (Homo sapiens) (UniProt P24468); assay: retest of COUP-TFII reporter suppressors – cell-based, luciferase reporter, HEK293, triplicate, confirmation (AID 687008;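 active = mean inhibition over three repeats above a set limit taken from the earlier primary screen, cut at about 38% in these data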;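 also: 100% = cells given the luciferase reporter alone without the COUP-TF2 vector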); conditions: HEK293 NGFI-A luciferase reporter, luminescence; at 8.5 µM; active compounds read high
Chain of COUP transcription factor 2 (Homo sapiens) (P24468 whole entry, looked up): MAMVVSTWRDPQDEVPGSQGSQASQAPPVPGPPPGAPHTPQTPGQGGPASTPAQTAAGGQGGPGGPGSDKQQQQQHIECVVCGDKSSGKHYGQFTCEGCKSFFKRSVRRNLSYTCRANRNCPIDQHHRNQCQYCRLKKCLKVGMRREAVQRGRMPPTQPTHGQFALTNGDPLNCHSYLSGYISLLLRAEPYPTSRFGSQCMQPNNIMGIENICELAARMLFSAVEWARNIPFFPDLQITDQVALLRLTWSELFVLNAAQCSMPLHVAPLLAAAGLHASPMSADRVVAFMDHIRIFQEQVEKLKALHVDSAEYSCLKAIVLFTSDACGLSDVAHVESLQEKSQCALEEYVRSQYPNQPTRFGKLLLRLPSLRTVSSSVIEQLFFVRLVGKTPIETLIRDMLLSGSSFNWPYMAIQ

Measured: inhibition

COCCn1c(C)cc(C(=O)COc2ccc(C)nc2[N+](=O)[O-])c1C
active: [6] 59.5%
inactive: [1] 24.8% | [2] 1.88% | [3] 12.1% | [4] -5.22% | [5] 23.8%

Nc1ncc([N+](=O)[O-])c(N2CCCCCC2)n1
active: [1] 76.5% | [2] 50.2% | [3] 67.5% | [4] 51.2% | [6] 57.3%
inactive: [5] 4.49%

O=C1C=CC(=C(c2ccc(O)cc2)c2ccc(O)cc2)C=C1
inactive: [5] 26.8% | [6] 27.1%
active: [1] 71.2% | [2] 47.5% | [3] 54% | [4] 46.8%

COc1cccc(N(C(=O)CCl)C(C(=O)NCCc2ccccc2)c2cccs2)c1 (stereo not drawn)
inactive: [3] 24.3% | [5] 27.8%
active: [1] 60.3% | [2] 36% | [4] 34% | [6] 63.3%

CCOC(=O)NNC(=O)CCn1c2c(c3ccccc31)CCCC2
inactive: [5] 1.39% | [6] 39.1%
active: [1] 54.1% | [2] 43.4% | [3] 51.3% | [4] 37%

COCC(C)n1c(C)cc(C(=O)COC(=O)c2cccn2C)c1C (stereo not drawn)
active: [5] 48.1% | [6] 57.2%
inactive: [1] 9.47% | [2] -13.8% | [3] -58.2% | [4] -61%

COc1ccc(-c2cn[nH]c2-c2ccc(O)cc2O)cc1
inactive: [5] -0.83%
active: [1] 67.1% | [2] 46.2% | [3] 53.9% | [4] 37.3% | [6] 50%

OCCN(CCO)CC(O)COc1ccc(C23CC4CC(CC(C4)C2)C3)cc1 (stereo not drawn)
inactive: [1] 23.8% | [2] 18.7% | [3] 15.1% | [4] 8.76%
active: [5] 61.9% | [6] 81.9%

Cc1cc(C(=O)COC(=O)C2CC2)c(C)n1-c1ccc(F)cc1
inactive: [1] 4.63% | [2] 5.67% | [3] -12.9% | [4] -14.9% | [5] 1.88% | [6] 20.3% | [7] -16.4% | [8] 30.3%

O=C(CN1C(=O)c2ccccc2S1(=O)=O)N1CCc2ccccc21
inactive: [3] 40.8%
active: [1] 60.5% | [2] 60.9% | [4] 65.1% | [5] 65.5% | [6] 85.9% | [7] 65.9% | [8] 74.9%

Oc1ccc(Nc2ncnc3scc(-c4ccccc4)c23)cc1
active: [2] 35.8% | [4] 31.3% | [6] 57.6%
inactive: [1] 38.6% | [3] 41% | [5] -10.2%

Cc1nc(SCC(=O)Nc2nc3ccccc3s2)c(C#N)c(C)c1C
active: [1] 92.7% | [2] 88.5% | [3] 82.4% | [4] 83.2% | [5] 92.1% | [6] 96.9%

CC(C)(C)c1ccc(Oc2ccc(NC(=O)c3ccccc3C(=O)O)cn2)cc1
active: [5] 39.5% | [6] 62.4%
inactive: [1] 4.23% | [2] 10.3% | [3] 2.66% | [4] 7.37%

OCCN1CCN(c2ncnc3ccc(Br)cc23)CC1
active: [1] 68.8% | [2] 41.1% | [3] 65.8% | [4] 44.5%
inactive: [5] 2.48% | [6] 36%

O=C(CCCN1C(=O)/C(=C/c2ccccc2Cl)SC1=S)NNC(=O)c1ccc(Cl)cc1Cl
inactive: [3] 37.1%
active: [1] 55% | [2] 32.6% | [4] 33% | [5] 76.7% | [6] 92.4%

COc1ccc(-n2c(C)c(C(C)=O)c3cc(O)ccc32)cc1
inactive: [5] -5.76%
active: [1] 76.1% | [2] 55.6% | [3] 64.1% | [4] 56.6% | [6] 54%

Cc1ccc(OCC(=O)c2cc(C)n(-c3ccccc3)c2C)c([N+](=O)[O-])n1
inactive: [1] 38.5% | [2] -20.9% | [3] 29.1% | [4] -31.4% | [5] -12.8%
active: [6] 83.3%

Cc1ccc(C)c(N2CCN(C(=O)CCS(=O)(=O)c3ccc4c(c3)NC(=O)CO4)CC2)c1
inactive: [1] -1.43% | [2] 16.3% | [3] -0.57% | [4] 17.9% | [5] 3.15% | [6] 15.3%

Cc1cc(N2CCOCC2)c2c(N)c(Br)cc(C)c2n1
active: [1] 71.8% | [2] 59% | [3] 76.3% | [4] 60.3% | [6] 54.8%
inactive: [5] -7.31%

COc1ccc(-c2cc(=O)oc3c(C)c(O)ccc23)cc1
inactive: [5] -7.99% | [6] 23.3%
active: [1] 49.4% | [2] 39.7% | [3] 50.3% | [4] 26.4%

O=C(c1cncc(Br)c1)N1CCc2ccccc2C1
inactive: [3] 46.3% | [5] 1.4% | [6] 15.9%
active: [1] 46.3% | [2] 33.3% | [4] 29.3%

O=C(Nc1cccc(C(F)(F)F)c1)Nc1nnc([C@@H]2C[C@H](O)[C@@H](CO)O2)s1
inactive: [2] 21.6% | [3] 29.3% | [4] 20.7% | [5] 1.58% | [6] 29.1%
active: [1] 49%

C=CCSc1nsc(NC(=O)Nc2cccc(C(C)=O)c2)n1
inactive: [3] 46.4% | [5] -25.7% | [6] 17.3% | [7] -25.6% | [8] 2.43%
active: [1] 44% | [2] 31.2% | [4] 27.2%

COc1ccc(Nc2ccnc3ccccc23)cc1
inactive: [1] 41.8% | [5] -20.9% | [6] 30%
active: [2] 30.3% | [3] 52.8% | [4] 26.4%

Nc1ccc(-c2nc3c(Cl)cc(N)cc3[nH]2)cc1
inactive: [1] 18.7% | [2] -18.4% | [3] -18.9% | [4] -17.4% | [5] 28.1%
active: [6] 71.7%

O=C(O)C1CC=CCC1C(=O)Nc1ccc2c(c1)OCCO2 (stereo not drawn)
inactive: [1] -15.8% | [2] -7.19% | [3] -47.1% | [4] -8.13% | [5] -13.1% | [6] 6.92%

Brc1ccc2ncnc(NCc3cccnc3)c2c1
active: [1] 70.6% | [2] 44% | [3] 55.9% | [4] 42.8%
inactive: [5] -3.67% | [6] 39.8%

Cc1ccc(/C=C2\SC(=S)N(CCCC(=O)NNC(=O)c3ccccc3O)C2=O)cc1
active: [1] 73.3% | [2] 53.6% | [3] 74.7% | [4] 58.3% | [5] 92.8% | [6] 95.4%

Cc1[nH]ccc2c1[nH]c1cc(=O)ccc12
active: [1] 56% | [2] 39.5% | [3] 59.1% | [4] 38.7%
inactive: [5] 3.4% | [6] 26%

CCc1c(C#N)sc(C(N)=O)c1CC
inactive: [1] 27.8% | [2] 20.5% | [3] 20.6% | [4] 13.2% | [5] 8.1% | [6] 25.6%

CC1=C(C(=O)OCc2ccc3c(c2)OCO3)C(c2cccc([N+](=O)[O-])c2)NC(=O)N1 (stereo not drawn)
inactive: [5] -0.72%
active: [1] 64.6% | [2] 42.2% | [3] 65.7% | [4] 37.3% | [6] 51.9%

Cc1ccccc1C(=O)N1CCN(c2ccc(NC(=O)CSc3ccc(Cl)cc3)cc2)CC1
active: [1] 46.2% | [2] 45.8% | [3] 46.8% | [4] 38.8% | [6] 51.5%
inactive: [5] 18.4%

Reference: PubChem BioAssay
